Among the data in PubChem BioAssay AID1053188 (Broad Institute, 2014) are inhibition values, retold here.

Values joined by “and” are separate entries in the source; they are usually repeats but may differ in a detail not shown here. Equal entries are not always repeated. Among all 83,000 compounds or so, about 780 (0.94%) were called active.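 The calls were made as follows: active = mean inhibition of at least 50% with a set share of replicates also reaching that level; inconclusive = no clear call, values can overlap the other calls; inactive = the rest.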 The full list was thinned out, with actives kept by preference.

The assay in a line: CD40 pathway blockade in BL2 B cells – cell-based, luciferase reporter, single point, primary screen (AID 1053188).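 Also: 0% = neutral control wells and 100% = IKK inhibitor VII at 50 µM.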 The following applies: BL2 NF-kB luciferase reporter, CD40L-induced, 4 h; at 10 µM; active compounds read high. A general note: A reporter such as luciferase makes a cellular process visible.
`CC(=O)OC1C2(CC3N4C(=O)C5(CO)SSC4(CC31O)C(=O)N5C)OC(C)C(C)(C)C2=O` (stereo not given): the inhibition was 107% (active).

Take `Cc1nn(-c2ccccc2)c(C)c1NC(=O)COC(=O)Cc1ccccc1`: the inhibition was 3.56% (inactive).

Consider `N=c1ccccn1Cc1ccccc1`, for which the inhibition is 5.42% (inactive).

Consider `CC(=O)N1C[C@@H]2C(c3ccc(Br)cc3)[C@H](C1)N2C` (stereo not given in full), for which the inhibition was -3.1% (inactive) and 2.67% (inactive).

For `c1ccc(CC2CCCCN2)cc1` (stereo not given), the inhibition is -1.33% (inactive).

As to `Cc1nc2ccc(N3CCN(C)CC3)cc2nc1C`, the inhibition is -20.7% (inactive).

With `CCC(C)(O)C(=O)OC1C(=O)OC2CC3C(C)=CC(=O)C(O)C3(C)C3C4(O)OCC23C1C(C)C4O` (stereo not given), the inhibition was 107% (active).

On to `Cc1ccc(C(C)C)c(OCC(=O)N2CCN(CC(=O)N3CCOCC3)CC2)c1`, for which the inhibition is -7.63% (inactive).

With `Cc1cc(C(=O)OCC(=O)Nc2c(F)cccc2F)c(C)n1C1CC1`, the inhibition was -11.1% (inactive).

For `CCOC(=O)C1(CCc2ccccc2)CCN(Cc2ccco2)CC1`, the inhibition was 11.2% (inactive).

Usually inhibition stands for the change of the read-out against control, counted positive when it falls.
